Hits are enriched below; roughly 0.28% of the tested compounds scored in any of these assays.
hcGAS lum = inhibitors of human cGAS; recombinant h-cGAS, ATP depletion, Kinase-Glo luminescence; inhibition, % at 12.5 µM; 290,000 compounds, 0.081% hits; AID 1259398;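 note: 0% = vehicle reaction and 100% = reaction without DNA for no activity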
mcGAS inh = inhibitors of mouse cGAS | 160,000 compounds, 0.15% hits | recombinant cGAS, Kinase-Glo ATP depletion luminescence | Q8C6L5 | inhibition, % at 12.5 µM;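 note: 0% = negative control wells and 100% = reference inhibitor with no enzyme activity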
Target sequence (Q8C6L5 whole entry, looked up): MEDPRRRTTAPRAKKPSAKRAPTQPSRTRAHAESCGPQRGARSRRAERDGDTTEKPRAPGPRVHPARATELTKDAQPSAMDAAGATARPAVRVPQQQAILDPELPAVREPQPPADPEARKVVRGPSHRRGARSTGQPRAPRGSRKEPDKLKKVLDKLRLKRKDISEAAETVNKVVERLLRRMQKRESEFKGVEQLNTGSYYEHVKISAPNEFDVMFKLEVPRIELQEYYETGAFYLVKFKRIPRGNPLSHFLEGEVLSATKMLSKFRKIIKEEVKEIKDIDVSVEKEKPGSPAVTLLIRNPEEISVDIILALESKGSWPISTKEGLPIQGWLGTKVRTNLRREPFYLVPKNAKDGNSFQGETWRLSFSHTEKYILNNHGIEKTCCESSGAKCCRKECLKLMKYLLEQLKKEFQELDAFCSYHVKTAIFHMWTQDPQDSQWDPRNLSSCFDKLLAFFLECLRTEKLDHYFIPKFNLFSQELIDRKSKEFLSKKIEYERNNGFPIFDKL
NPYLR7 ag = activates Aedes aegypti NPYLR7 receptor; HEK293T NPYLR7/Galpha15, GCaMP6s calcium fluorescence; 270,000 compounds, 0.15% hits; activation, % at 10 µM; in the data active = activation above about 40%;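 note: 0% = vehicle and 100% = reference agonist at the receptor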
* hit, by the source's call; nt = no result given; + = active, no number; ! = repeats disagree. Cut-off read from the data, not from the text of the source, unless noted: active = inhibition above about 40%; inactive = the rest.

SMILES	hcGAS lum	mcGAS inh	NPYLR7 ag
COc1cccc(-c2cc(C(=O)N(CCC(=O)NCCC3CCCN3C)CC(C)C)no2)c1 (stereo unspecified)	+	nt	6.1
CN(C)CCN(Cc1cccc(F)c1)C(=O)c1ncncc1Cl	-15.6	nt	4.9
CCOC(=O)C(C#N)=CNc1nc(C(C)=O)cs1	53.3*	64.2*	4.4
CCN(CC)c1ccc(/C=C2\SC(=S)N(CC(=O)O)C2=O)c(O)c1	-17.5	-8.6	93.1*
O=C(COc1ccccc1)N1CCCC(CNS(=O)(=O)c2cccs2)C1 (stereo unspecified)	-7.6	-2.3	56.7*!
CSc1ccc(C(c2c(O)cc(C)n(Cc3ccccc3)c2=O)N2CCN(C)CC2)cc1 (stereo unspecified)	-4.4	nt	6.8
CC(=O)C1=C(C)Nc2ncnn2C1c1ccco1 (stereo unspecified)	-3.2	nt	6.5
N=C1/C(=C/c2cccs2)C(=O)N=C2SC(Cc3ccccc3)=NN12	3.3	nt	0.2
COc1ccc2[nH]c(CNC(=O)c3cc(C)[nH]n3)cc2c1	-4.9	nt	-4.5
CC(C)CNC(=O)c1c(C2CC2)nn(-c2ccc(F)cc2)c1C(C)C	-6.0	-4.9	5.9
COc1cc(C(=O)C=Cc2ccc(C#N)cc2)ccc1O	-10.2	64.1*	1.2
CCN1C(=Cc2cc(C)[n+](CCO)c(C)c2)Sc2ccccc21	2.0	-1.0	45.5
CC(C(=O)NCc1ccc(F)cc1)N1C(=O)CSC1c1cccc(C(F)(F)F)c1 (stereo unspecified)	-6.3	-8.0	2.3
O=C(Nc1ccc(Cl)cc1)N1CCCN(C2CC2)CC1	-8.2	nt	1.5
CC1CCCCC1OCCNC(=O)C1(c2ccc(F)cc2)CCC1 (stereo unspecified)	-2.8	nt	54.7*
COc1ccc(C)cc1N1CC(C)Cn2c1nc1c2c(=O)n(C)c(=O)n1C (stereo unspecified)	-5.2	nt	2.0
CN(C)C(=O)CN1C(=O)NC(C)(c2ccc(F)cc2)C1=O (stereo unspecified)	-6.5	nt	0.7
COCCN(CC(=O)Nc1cc(C(C)(C)C)nn1-c1ccc(C)cc1C)C(=O)NCc1ccccc1	-3.4	-3.0	-1.0
COc1ccc(/C=C2\Oc3cc(OCC(N)=O)ccc3C2=O)cc1	-0.7	nt	3.4
CC(C)NC[C@@H](O)c1ccc(O)c(O)c1	-8.4	-6.2	32.5
O=C(O)CN1C(=O)/C(=C\c2cc([N+](=O)[O-])cc(Br)c2O)SC1=S	50.7*	66.5*	81.1*
CCSCCNC(=O)c1ccc(-c2cc(-c3cccc4c3OCCO4)[nH]n2)cc1	-5.4	-5.9	5.8
CNC[C@@H](O)c1ccc(O)c(O)c1	-2.6	nt	54.5*
COc1cccc(CNC(=O)c2nc(C)ncc2Cl)c1	12.7	nt	-8.2
O=C(O)CN1C(=O)C(=NN2C(=O)CSC2=S)c2ccccc21	42.9*	nt	-2.7
SMILES	hcGAS lum	mcGAS inh	NPYLR7 ag
COCCN(Cc1csc(COc2c(OC)cccc2OC)n1)C(=O)Cc1ccccc1	-1.7	-7.2	4.3
Cn1ccsc1=NC(=O)c1cc(F)cc(F)c1	-11.1	-8.9	0.0
Cn1cnc(-c2ccc(F)cc2)cc1=O	-6.0	-6.9	-3.0
CCN(CC)c1ccc2c(-c3ccccc3C(=O)O)c3ccc(=[N+](CC)CC)cc-3oc2c1	-49.4	-28.4	44.3*
Cc1c(C#N)sc(NC(=O)CCl)c1C#N	6.9	44.6*	2.3
O=C(C1CCCN(c2nc3nonc3nc2N2CCCCCC2)C1)N1CCOCC1 (stereo unspecified)	6.0	nt	7.5
COc1cc(CC(=O)Nc2ccc(N(C)C)cc2)cc(OC)c1OC	-4.1	nt	8.3
O=C(O)CN1C(=O)/C(=C\c2ccc(O)c(O)c2)SC1=S	-1.9	5.4	13.4
CCN1C(=Cc2cc(C)[n+](CCOC)c(C)c2)Sc2ccccc21	3.6	nt	123.5*
O=C1/C(=C/c2cccc(F)c2)Oc2c1ccc(O)c2CN1CCN(CCO)CC1	8.5	2.3	57.5*
CCOCCCN(CC(=O)N(Cc1cccn1Cc1ccc(F)cc1)C1CCCCC1)C(=O)CCC(=O)OCC	-7.0	-4.1	nt
CC1=NN(c2cccc(C(=O)O)c2)C(=O)/C1=C\c1ccc(-c2cc([N+](=O)[O-])ccc2O)o1	4.6	7.9	-16.9
Cc1ccn2c(NC(=O)COc3ccc(Cl)cc3)c(-c3ccccc3)nc2c1	2.2	0.6	-4.6
O=[N+]([O-])c1cc([N+](=O)[O-])c2oc(-c3ccccc3)c(Br)c2c1O	82.4*	90.6*	-9.2
COCCN1C[C@@H]2C[C@@H](C(N)=O)N(C(=O)c3ccc4c(c3)OCCCO4)c3cccc(c32)C1=O	-3.4	-5.8	5.0
CCOC(=O)c1[nH]c2c([N+](=O)[O-])cc(C)cc2c1CCN1C(=O)c2ccccc2C1=O	4.1	-7.4	4.5
Cc1nc(=O)c(-c2ccccc2)c(C)n1-c1ccccc1O	-3.4	-5.5	80.2*
O=C(O)CCCN1C(=O)/C(=C\c2ccc(O)cc2)SC1=S	-4.2	-1.3	60.7
CC(=O)NC1CCN(c2cc(C)c3cc4c(cc3n2)CCC4)CC1	-5.6	nt	6.5
COc1ccc(C(=O)N2CCC3(CC2)CN(C2CCC2)CC3CO)cn1 (stereo unspecified)	48.1*	-4.6	nt
O=C1C=CC(=NC(=NS(=O)(=O)c2ccccc2)c2ccccc2)C=C1Cl	-3.8	-3.2	-2.2
CC[n+]1c(-c2ccccc2)c2cc(N)ccc2c2ccc(N)cc21	55.8*!	nt	-4.6
O=c1oc(/C=C/c2ccco2)nc2ccc(Br)cc12	19.6	45.1*	-11.6
OC1c2ccccc2-c2c3c(cc4c2C1NCC4)OCO3 (stereo unspecified)	42.5*	43.8*	12.4
CC(C)c1csc(CN2CCN(c3ccc(C(N)=O)cn3)CC2)n1	-4.3	-15.8	1.4
SMILES	hcGAS lum	mcGAS inh	NPYLR7 ag
COc1ccc(/C=C2/SC(=S)N(CC(=O)O)C2=O)cc1OC	-2.3	-2.7	-1.6
CC1(C(=O)NS(=O)(=O)c2cccc(F)c2)CCN1C(=O)C1(c2ccccc2)CC1 (stereo unspecified)	-10.6	nt	0.9
O=C(COC(=O)C1SCCc2sccc21)NCc1ccc2c(c1)OCO2 (stereo unspecified)	-1.3	nt	-3.9
Cn1nc(C2CCCN(C(=O)CCc3cccnc3)C2)n(-c2ccccc2)c1=O (stereo unspecified)	0.8	-18.7	23.6
O=C(OCCNC(=O)c1cc2ccccc2oc1=O)c1ccccc1	4.3	2.8	-15.7
Cc1nc2nc(-c3cccc(Cl)c3)cc(C(=O)O)c2[nH]1	-4.5	-2.3	-2.4
CCCC1(c2ccccc2)NC(=O)N(CC(=O)c2ccccc2F)C1=O (stereo unspecified)	-7.1	nt	13.3
O=C(O)C(Cc1ccccc1)N1C(=O)/C(=C/c2ccc([N+](=O)[O-])cc2)SC1=S (stereo unspecified)	2.5	53.8*	6.3
c1csc(-c2cnc3ccc(-c4ccncc4)nn23)c1	2.0	5.5	7.7
CCCCNc1ccc(NCCCC)c2c1C(=O)c1ccccc1C2=O	-11.9	-6.7	-0.3
CC(CNC(=O)C1CCS(=O)(=O)CC1)N(C)c1ccccc1 (stereo unspecified)	-6.6	nt	4.9
CSc1nc(NCc2ccco2)c2sc3c(c2n1)COC(C)(C)C3	-4.6	nt	-2.5
